Measurements: PubChem BioAssay (NCI)
Where “and” joins values, the source holds several entries; their conditions need not be identical. Equal values may be shown once. The panel holds about 79,000 compounds, 15% with a hit somewhere; the sample as a whole holds those more often. Cut-off read from the data, not from the text of the source: active = growth inhibition above about 70%; inactive = the rest.

Assays:
[1] = NCI Yeast Anticancer Drug Screen. Data for the rad50 strain (AID 155);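 note: 0% = growth of vehicle-only cultures of the same strain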; conditions: S. cerevisiae rad50 strain growth inhibition; at 50.0 µM; stronger effect = higher value
Method in brief: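 Cells are treated with compound, grown, and their growth is then scored against vehicle-only cultures of the same repair-deficient yeast strain.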

[2] = NCI Yeast Anticancer Drug Screen. Data for the mec2-1 strain (AID 157); conditions: S. cerevisiae mec2-1 strain, at 50.0 µM, stronger effect = higher value
Method in brief: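 Vehicle-treated cultures served as reference for growth inhibition of compound-exposed mec2-1 yeast.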

[3] = NCI Yeast Anticancer Drug Screen. Data for the sgs1 mgt1 strain (AID 161);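 note: 0% = growth of cultures given vehicle only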; conditions: S. cerevisiae sgs1 mgt1 strain, at 50.0 µM, stronger effect = higher value
Method in brief: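 Read-out: growth inhibition vs vehicle controls. Cells: mutant yeast strain deficient in DNA damage repair.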

[4] = NCI Yeast Anticancer Drug Screen. Data for the cln2 rad14 strain (AID 165);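 note: 0% = growth equal to vehicle treated cultures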; conditions: S. cerevisiae cln2 rad14 strain, at 50.0 µM, stronger effect = higher value
Method in brief: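 Each compound was tested on cln2 rad14 yeast. Inhibition of growth was calculated against vehicle-exposed controls.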

[5] = NCI Yeast Anticancer Drug Screen. Data for the bub3 strain (AID 167); conditions: S. cerevisiae bub3 mutant strain, at 50.0 µM, stronger effect = higher value
Method in brief: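 Part of a panel of yeast mutants defective in DNA damage repair or cell cycle regulation. Each strain is grown with compound, and inhibition is calculated relative to solvent-treated cultures.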

[6] = NCI Yeast Anticancer Drug Screen. Data for the mlh1 rad18 strain (AID 175); conditions: S. cerevisiae mlh1 rad18 strain growth inhibition; at 50.0 µM; stronger effect = higher value
Method in brief: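 Vehicle-treated cultures served as the reference for growth inhibition in a yeast strain carrying DNA damage repair alterations exposed to each compound.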

Measured: growth inhibition

OCC(O)C(O)C1OC(O)C(O)C(O)C1O (configuration not stated)
inactive: [1] 1.1% and -15.8% | [2] 0.45% and -15.2% | [3] 3.1% and -4.25% | [4] -8.25% and -17.1% | [5] 0.25% and -1.65% | [6] 7.85% and -7.65%

CC(Cc1ccccc1)NC(=O)c1ccccc1 (configuration not stated)
inactive: [1] 18.2% and 5.45% | [2] 3.3% and -1.1% | [3] -19.9% and -2.25% | [4] -93.5% and -7.65% | [5] -14.9% and 2.45% | [6] 7.4% and -5.3%

CCCC(=O)Oc1ccccc1C(C)C
inactive: [1] 12.5% and 2.75% | [2] 11.9% and -21.8% | [3] 11% and -5.25% | [4] 14.1% and -8.9% | [5] 6.8% and -0.15% | [6] 1.65% and -19.6%

O=C(O)CCC(=O)c1cccs1
inactive: [1] 12.8% and -5.4% | [2] 4.25% and 19.6% | [3] 2.2% and -4.45% | [4] -28.4% and -5.5% | [5] -5.1% and -25.4% | [6] -28.9% and -21.1%

CCOC(=O)C1=C(C)NC(=O)NC1c1ccccc1 (configuration not stated)
inactive: [1] 9.5% and -7% | [2] 15.1% and -20.2% | [3] -0.15% and 4.45% | [4] -19.1% and 6.95% | [5] -0.9% and 15.2% | [6] 35.9% and -8.4%

Nc1c2c(nc3ccccc13)CCCC2 (tested in a mixture with another compound)
inactive: [1] -7.95% and -12.2% | [2] -20.4% and -22.8% | [3] -14.9% and -14% | [4] 9.6% and 9.4% | [5] -21.2% and -18.6% | [6] -11.7% and -0.1%

CCSC(SCC)C(OC(C)=O)C(OC(C)=O)C(COC(C)=O)OC(C)=O (configuration not stated)
inactive: [1] -2.1% and -16.1% | [2] -2.3% and -2.8% | [3] 8.1% and 4.4% | [4] -40% and -18.2% | [5] -7.25% and -3.55% | [6] 16.6% and 10.9%

C=CCN(CC=C)c1nc2ccccc2c(=O)[nH]1
inactive: [1] 39.6% and -6.7% | [2] 24.2% and -3.7% | [3] 22.5% and -3.8% | [4] 7.9% and -60.1% | [5] -2.25% and -12.4% | [6] 17.2% and 0.45%

CCCCc1c(C)[nH]c(=S)[nH]c1=O
inactive: [1] -6.15% and 5.3% | [2] -14.8% and -14.1% | [3] -4.35% and 0.4% | [4] -6.1% and 13.2% | [5] -0.05% and 15% | [6] -5.45% and 2%

CC(C)CC(NC(=O)COc1ccc(Cl)cc1Cl)C(=O)O (configuration not stated)
inactive: [1] -16.8% and -4.25% | [2] -3.15% and -14.4% | [3] 7.55% and -4.15% | [4] -50.5% and -21.7% | [5] 4.5% and 13.7% | [6] -3.8% and -11.1%

NC1CCCCCCC1
inactive: [1] 4.85% and 5.55% | [2] -4.95% and 2.2% | [3] 0.75% and 3.8% | [4] -4.2% and 1% | [5] 9.85% and 3.6% | [6] 0.55% and 2.7%

CC(=O)CCC1CC(=O)OC1(C)C (configuration not stated)
inactive: [1] -37.6% and 0.75% | [2] -30% and -11.2% | [3] -14.3% and -15.4% | [4] 7.85% and -5.75% | [5] -26.2% and -5.35% | [6] -26.2% and 23.8%

O=C(O)C1CCCC2C(O)CCC(=O)C12 (configuration not stated)
inactive: [1] -23.5% and -14.2% | [2] -16.3% and -6.8% | [3] -12.7% and -5.6% | [4] -5.45% and 4.25% | [5] -12.9% and -5.9% | [6] -29.4% and -32%

Nc1ccc(CCc2ccc(N)cc2)cc1
inactive: [1] 2.95% and -24.4% | [2] -6.85% and -19.4% | [3] -34.4% and -18.4% | [4] -48.5% and -20.8% | [5] 7.35% and -18.9% | [6] 12.2% and -8.65%

NC(N)=S
inactive: [1] -10.2% and 7% | [2] -2.4% and -11.8% | [3] -6.1% and 9% | [4] 32.8% and 1.9% | [5] 3.75% and 3.8% | [6] 0.35% and -9.45%

CC(=O)c1ccc(-c2ccccc2-c2ccccc2)cc1
inactive: [1] -9.3% and 43.7% | [2] 5.95% and 3.5% | [3] 3.6% and 16.4% | [4] -21.2% and -26.1% | [5] -0.3% and 4.35% | [6] 1.15% and 33.1%

N#CC(Cc1ccccc1)c1ccccc1 (configuration not stated)
inactive: [1] -65.7% and 17.2% | [2] -12.5% and 11.1% | [3] -18.1% and 29.8% | [4] -24.8% and 1.75% | [5] 0.45% and -5% | [6] 3.45% and 6.45%
